# BJeLR viability = BJeLR cell viability reduction; actives 0.64% (n = 30,000); viability loss activity score, % (test concentration not listed); BJeLR fibroblasts viability, CellTiterGlo ATP luminescence, 48 h; HRASV12, hTERT and SV40 LT/ST transformed; AID 2275; in the data active means viability loss activity score above about 50%;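 further: higher score means fewer live cells and less ATP luminescence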
# A1 inh = blocks A1 activity | MEF A1-2A-BIM cells, caspase-Glo luminescence, 3 h; percent of clofoctol signal, DMSO as zero | caspase activation, % (no concentration beside the values) | actives 0.51% (n = 21,000);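 active means most replicate scores above 10, or exactly half above 10 with mean activity above 10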;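 further: effector caspase 3 and 7 activity cleaving a DEVD luciferin substrate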
# Numbers without * were called inactive; . = no result given; ! = not confirmed by another sample. Hits are enriched below; roughly 0.9% of the tested compounds scored in any of these assays.
SMILES,BJeLR viability,A1 inh
Cc1cc(NC(=O)c2ccc3c(c2)NC(=O)c2ccccc2S3)ccc1Br,16.6,15.3*
Nc1cc(C(F)(F)F)ccc1Oc1ccc(C2CCCCC2)cc1,4.6,11.4*
OC(CN1CCN(c2cccc(Cl)c2)CC1)Cn1c2ccccc2c2ccccc21 (configuration not stated),-9.7,-0.4
CC(C)=CCNc1ncnc2nc[nH]c12,-3.7,-0.2
CC(=O)O[C@@]1(C)[C@@H]2CC(=C(C)C)C(=O)C[C@@]2(C)CC[C@H]1OC(=O)C1(C)OC1C (some centres not stated),53.9*,0.1
COC(=O)c1ccc(Nc2cc(C)nc3ccccc23)cc1,61.5*,-0.7
COc1cccc(NC(=O)Cn2ncc3c4ccccc4n(Cc4ccccc4)c3c2=O)c1,2.7,16.5*
O=C(CNc1cc(C(F)(F)F)cc(C(F)(F)F)c1)c1cc2cc(Cl)ccc2o1,4.2,.
CCc1c(C)c(C#N)c2[nH]c3ccccc3n2c1=O,101.1*,2.6
N#Cc1cccc(CSc2nnc(SCc3cccc(C#N)c3)s2)c1,2.9,-0.4
C=CC1(C)C=C2CCC3C(C)(C)C(O[C@@H]4O[C@@H](CO)[C@H](O)[C@H]4O)CCC3(C)C2CC1O[C@@H]1O[C@H](C)[C@H](O)[C@H](O)[C@H]1O (some centres not stated),-7.0,0.1
N#CSCC(=O)C12CC3CC(CC(C3)C1)C2,23.5,36.2*
Cc1cc(C)cc(NC(=O)c2ccc3c(c2)NC(=O)c2ccccc2S3)c1,24.9,3.5
CNC(=O)Cn1cc2c(n1)-c1c(oc(C(=O)N3CCCC3)c1C)CC2,-2.4,-0.3
O=C(CCn1c(SCc2ccc(F)cc2)nc2c(sc3ccccc32)c1=O)NCC1CCCO1 (configuration not stated),-1.7,.
C[C@@H]1CCOC(=O)C=CC=CC(=O)O[C@@H]2C[C@H]3O[C@@H]4C=C(C(=O)O)CC[C@]4(COC(=O)[C@H]1O)[C@]2(C)[C@]31CO1,71.0*,1.0
Nc1nc(Cl)nc2c1ncn2C1OC(CO)[C@H](O)[C@H]1F (some centres not stated),53.6*,1.2
O=C(CCC(=O)N1CCOCC1)Nc1c(F)c(F)nc(N2CCOCC2)c1F,3.1,0.5
CC1=CCC[C@@H]2[C@](CCc3ccoc3)(C(=O)O)[C@H](C)CC[C@@]12C,-2.6,0.5
C[C@@H]1CN([C@@H](C)CO)C(=O)c2cc(NC(=O)NC3CCCCC3)ccc2O[C@@H]1CN(C)Cc1ccc(C(=O)Nc2ccccc2N)cc1,9.7,.
Cc1ccccc1COc1ccc2oc(-c3ccccc3)c(C(=O)O)c2c1,7.6,-2.4
CCCCc1c(C)c(C#N)c2[nH]c3ccccc3n2c1=O,11.7,-1.4
CC(=O)NCCOc1ccc(C2CCCCC2)cc1,0.8,-0.2
CC1(C)CC(=O)c2c(SCCOC(=O)c3ccccc3Cl)sc(C#N)c2C1,-0.8,-1.0
COc1cccc2c1C(=O)c1c(O)c3c(c(O)c1C2=O)C[C@@](O)(C(=O)CO)C[C@@H]3O[C@H]1C[C@H](N)[C@H](O)[C@H](C)O1,108.7*,16.4*
SMILES,BJeLR viability,A1 inh
COc1cccc2c1C(=O)c1c(O)c3c(c(O)c1C2=O)C[C@@](O)(C(=O)CO)C[C@@H]3OC1CC(N)C(O)C(C)O1 (some centres not stated),105.7*,14.7*
CCN1CNC(=S)N(c2ccccc2)C1,3.9,0.3
O=C1NCC(O)=C1C=Nc1ccc(C2CCCCC2)cc1,4.3,.
O=C(NCCC1=CCCCC1)c1ccc2c(c1)ncn2C1CCCC1,2.6,-0.6
O=C1CC(=O)N(c2ccccc2)N1c1ccccc1,0.6,1.0
C=C(C)C(=O)O[C@H]1[C@H]2C(=C)C(=O)O[C@@H]2C[C@@H](C)[C@@H]2O[C@@H]2C(=O)[C@](C)(O)[C@@H]1OC(=O)C(=C)C,79.7*,0.0
Nc1ncnc2c1c(I)cn2C1OC(CO)C(O)C1O (configuration not stated),63.1*,25.7*
CS(=O)c1sc(C(=O)OCc2ccccc2)c2c1C(=O)CC(C)(C)C2 (configuration not stated),116.4*,4.1
COc1cc([C@@H]2c3cc4c(cc3[C@H](O)[C@H]3COC(=O)[C@@H]23)OCO4)cc(OC)c1OC,92.6*,2.6
c1ccc(-c2cnc3nonc3n2)cc1,8.5,2.8
CC(C)(C)n1nc(-c2ccc(Cl)cc2)c2c(N)ncnc21,6.8,12.9*
CCOc1ccc(NC(=O)Cc2ccccc2OC)cc1,3.1,-4.8
COc1cc([C@@H]2c3cc4c(cc3C(OC3O[C@@H]5COC(C)O[C@H]5[C@H](O)[C@H]3O)C3COC(=O)[C@@H]32)OCO4)cc(OC)c1O (some centres not stated),7.9,0.8
CC(O)c1cncc2c(=O)n3c(cc12)-c1[nH]c2ccccc2c1CC3 (configuration not stated),9.4,0.0
O=C1C(SCCO)=C(SCCO)C(=O)c2ccccc21,116.7*,-4.2
Oc1ccc(/C=N/c2nccs2)cc1,-1.5,-0.3
CC(O)c1ccc2ccccc2c1 (configuration not stated),5.8,-0.7
CCOC(=O)c1cnc(N2CCOCC2)nc1N,9.9,-6.1
Cc1cccc(-c2nc3c(cnn3-c3ccccc3)c(=O)n2-c2ccccc2)c1,-2.8,.
Cc1cccc(Nc2nnc(-c3ccc(C)c(S(=O)(=O)NCCO)c3)c3ccccc23)c1,-9.7,0.7
C=C(C)C(=O)O[C@H]1[C@H]2C(=C)C(=O)O[C@@H]2C[C@@H](C)/C=C/C(=O)[C@](C)(O)[C@@H]1OC(C)=O,59.5*,1.5
CCOC(=O)c1ccc(Nc2cc(C)nc(C)c2C(=O)OCC)cc1,0.8,.
CN1CCN(S(=O)(=O)c2ccc(Br)cc2)CC1,9.2,0.4
Nc1nc(Cl)nc2c1ncn2C1C[C@@H](O)C(CO)O1 (some centres not stated),-16.5,1.2
O=S(=O)(c1ccccc1)c1nc(N2CCCc3ccccc32)sc1Cl,-2.8,-0.1
SMILES,BJeLR viability,A1 inh
COc1cc2c(cc1O)C(=O)CC1C(C)(C)C(=O)CCC21C (configuration not stated),0.5,-0.1
Cc1ccc(S(=O)(=O)N(C)C[C@@H]2Oc3ccc(NC(=O)C4CC4)cc3C(=O)N([C@@H](C)CO)C[C@H]2C)cc1,-6.7,0.7
O=C(CCCOc1ccc(Cl)cc1Cl)Nc1ccc2c(c1)OCCO2,-6.3,0.4
O=C(CN(CCO)C(=O)c1ccc(Cl)cc1)Nc1ccc(F)cc1,5.0,0.4
Cn1c2ccccc2c2cnn(CC(=O)O)c(=O)c21,-1.7,0.4
O=C(NCc1ccco1)c1cc(-c2ccc(Cl)cc2)oc1C(F)(F)F,1.9,-0.1
C[C@@H]1C[C@H]2OCC3=CCC[C@H]([C@]1(CC(O)c1ccoc1)C(=O)O)[C@]32CO (some centres not stated),92.0*,-0.1
COC(=O)CC(O)(CCCC(C)(C)O)C(=O)O[C@@H]1C(OC)=C[C@]23CCCN2CCc2cc4c(cc2[C@@H]13)OCO4 (some centres not stated),.,10.2*
COc1cccc(NC(=O)Cn2cc(C(=O)c3ccccc3)c(=O)c3cc(OC)ccc32)c1,0.1,.
N#CCSc1nc2cc(C(=O)NCc3ccccc3)ccc2c(=O)n1CCc1ccccc1,0.6,21.7*
CCCCN(CC)S(=O)(=O)c1ccc(C(=O)Nc2ccccc2-c2nc3ccccc3[nH]2)cc1,-2.8,.
O=C(c1ccc2c(c1)C(=O)c1ccccc1-2)c1ccccc1Br,5.0,-0.3

# Source: PubChem BioAssay (Broad Institute)
